The values that follow come from PubChem BioAssay.

Activity calls are given as the source filed them. Unless noted, how the calls were made is not given here.

The nature of test [1]: resazurin metabolic signal in HepG2 cells – cell-based, resazurin fluorescence, 24 h, PK04 Diversity Set, profiling panel (AID 1172). Further: test concentration not given here. As to conditions: HepG2 viability, higher = more signal.
Test [2] is described as follows: budding yeast growth changes without added modifier – OD600, strain BY4716, 24 h, basal condition, primary screen (AID 1173). As to conditions: S. cerevisiae BY4716 growth, OD600, 24 h; higher = more signal, called active from +8 up or from −8 down.
The nature of test [3]: viability profiling in MM1S myeloma cells – cell-based, resazurin fluorescence, basal, 24 h, PK04 Diversity Set, profiling panel (AID 1174).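 Further: MM1S multiple myeloma cell line; test concentration not given here.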 The note with it: higher = more signal, called active from +8 up or from −8 down. A general note: Resazurin is reduced to fluorescent resorufin, in cell work by metabolically active cells.
Test [4] deals with Dihydroorotate dehydrogenase (quinone), mitochondrial (Plasmodium falciparum (isolate 3D7)) (UniProt Q08210). As to the kind of experiment: inhibition of P. falciparum DHODH – biochemical, C-terminal His tag, absorbance 600 nm, primary screen (AID 1175).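 Further: recombinant parasite enzyme with a five histidine tag at its C terminus; test concentration not given here.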 As to conditions: PfDHODH enzyme, DCIP absorbance 600 nm; higher = more signal, called active from +8 up or from −8 down.
The nature of test [5]: inhibition of PAO1 biofilm formation – strain PAO1, LB-PBS medium, absorbance 600 nm, primary screen (AID 1176). Further: test concentration not given here. The note with it: P. aeruginosa PAO1 growth/biofilm, A600, 12 h; higher = more signal.
Test [6] can be described thus: growth modulation of vineyard yeast isolate – strain RM11-1a, OD600, basal, 24 h, primary screen (AID 1177).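 Further: cultures grown under basal conditions with no added stressor; test concentration not given here.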 The note with it: S. cerevisiae RM11-1a growth, OD600, 24 h; higher = more signal, called active from +8 up or from −8 down.
The nature of test [7]: growth of efflux-deficient E. coli DRC39 – strain DRC39, OD650, 24 h, E. coli filamentation inducers, primary screen (AID 1178).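 Further: growth measured as culture turbidity by optical density at 650 nm; test concentration not given here.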 As to conditions: E. coli DRC39 acrAB, higher = more signal, called active from +8 up or from −8 down.
Test [8] in a line: growth of efflux-deficient E. coli DRC39 – strain DRC39, OD650, 48 h, E. coli filamentation inducers, primary screen (AID 1179).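 Further: screen aims at cell division blockers that make cells filament.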 As to conditions: E. coli DRC39 delta-acrAB growth, higher = more signal, called active from +8 up or from −8 down.
Test [9] is described as follows: viability profiling in RPMI8226 myeloma cells – cell-based, resazurin fluorescence, basal, 24 h, PK04 Diversity Set, profiling panel (AID 1180).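 Further: RPMI8826 multiple myeloma cell line at 5000 cells per well; test concentration not given here.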 As to conditions: higher = more signal.
Test [10] deals with E3 ubiquitin-protein ligase XIAP (Homo sapiens) (UniProt P98170). As to the kind of experiment: small molecules binding XIAP protein – biophysical, small-molecule microarray, fluorescence 635 nm, primary screen (AID 1181).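 Further: score merges 667 nm emission and signal to noise over triplicate slides.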 The note with it: higher = more signal.
Chain of E3 ubiquitin-protein ligase XIAP (Homo sapiens) (P98170 whole entry, looked up): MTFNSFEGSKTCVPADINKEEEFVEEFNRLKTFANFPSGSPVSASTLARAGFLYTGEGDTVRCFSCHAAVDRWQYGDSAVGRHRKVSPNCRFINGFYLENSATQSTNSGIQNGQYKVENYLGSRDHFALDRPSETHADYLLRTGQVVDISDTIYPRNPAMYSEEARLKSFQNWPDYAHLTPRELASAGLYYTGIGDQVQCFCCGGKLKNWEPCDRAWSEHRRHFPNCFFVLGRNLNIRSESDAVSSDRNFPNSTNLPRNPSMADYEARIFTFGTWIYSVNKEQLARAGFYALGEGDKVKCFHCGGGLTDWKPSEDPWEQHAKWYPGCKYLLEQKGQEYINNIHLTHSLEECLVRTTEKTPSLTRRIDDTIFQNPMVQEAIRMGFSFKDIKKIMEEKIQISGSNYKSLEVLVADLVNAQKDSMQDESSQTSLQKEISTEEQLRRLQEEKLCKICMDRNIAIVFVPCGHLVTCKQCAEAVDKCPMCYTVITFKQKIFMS

Chain of Dihydroorotate dehydrogenase (quinone), mitochondrial (Plasmodium falciparum (isolate 3D7)) (Q08210 whole entry, looked up): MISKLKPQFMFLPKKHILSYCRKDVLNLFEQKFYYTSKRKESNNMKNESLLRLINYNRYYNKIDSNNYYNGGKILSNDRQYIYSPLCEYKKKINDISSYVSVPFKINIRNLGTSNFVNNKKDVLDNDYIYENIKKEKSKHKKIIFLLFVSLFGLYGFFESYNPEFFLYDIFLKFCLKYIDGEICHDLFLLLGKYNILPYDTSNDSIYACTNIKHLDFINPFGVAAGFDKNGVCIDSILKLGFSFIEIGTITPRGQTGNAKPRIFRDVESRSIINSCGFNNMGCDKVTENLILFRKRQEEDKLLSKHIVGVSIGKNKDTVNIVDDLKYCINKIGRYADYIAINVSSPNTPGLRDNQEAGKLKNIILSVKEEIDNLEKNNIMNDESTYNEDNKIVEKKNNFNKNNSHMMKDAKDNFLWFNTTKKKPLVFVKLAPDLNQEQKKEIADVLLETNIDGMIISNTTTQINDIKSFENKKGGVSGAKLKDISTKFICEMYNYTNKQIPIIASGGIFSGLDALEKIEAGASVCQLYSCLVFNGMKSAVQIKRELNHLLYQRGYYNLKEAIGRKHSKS

On to `COCCOC(=O)N1C(=O)[C@@]2(c3cc(C#Cc4ccc(OC)cc4)ccc31)[C@H](c1ccc(O)cc1)N1[C@H](c3ccccc3)[C@H](c3ccccc3)OC(=O)[C@H]1[C@@H]2C(N)=O`, for which the z-score in test [1] is -0.422; in [2] it was -0.306 (inactive); in test [3], -1.02 (inactive); in [5], 0.898 (inactive); in test [6] it was 0.0054 (inactive); in [7] it was 0.761 (inactive). Moreover, the z-score in [8] is 0.0669 (inactive); in test [9] it was -2.3. The composite z-score in [4] is -0.0395 (inactive); in test [10], -0.0559.
For `CCOC(=O)NN=C1C[C@@H](O)[C@@H](O)[C@@H]2[C@@H]3C(=O)N(CC)C(=O)[C@@H]3CC[C@@H]12`, the z-score was -0.0886 in [1]; 0.398 (inactive) in [2]; -0.621 (inactive) in test [3]; -0.331 (inactive) in [5]; -0.823 (inactive) in test [6]; -0.145 (inactive) in test [7]. In addition, the z-score is -0.325 (inactive) in test [8] and -0.423 in test [9]. In addition, the composite z-score was -0.538 (inactive) in [4] and -0.105 in test [10].
Consider `O=C1O[C@@H](c2ccccc2)[C@@H](c2ccccc2)N2[C@@H](c3ccc(OCCO)cc3)[C@]3(C(=O)Nc4ccc(C#CCCO)cc43)[C@@H](C(=O)N3CCCCCCC3)[C@H]12`, for which the z-score was 0.0125 in test [1]; -0.355 (inactive) in [2]; 0.605 (inactive) in test [3]; 1.72 (inactive) in test [5]; 1.17 (inactive) in test [6]; -0.515 (inactive) in test [7]. For the same compound, the z-score in test [8] was 0.543 (inactive); in test [9], 1.55. Moreover, the results for the composite z-score in test [4] and in test [10] were 0.221 (inactive) and 0.733, respectively.
In the case of `COCCOC(=O)N1C(=O)[C@@]2(c3cc(C#CC4(O)CCCCCC4)ccc31)[C@H](C(=O)N1CCN(c3ncccn3)CC1)[C@H]1C(=O)O[C@H](c3ccccc3)[C@H](c3ccccc3)N1[C@@H]2c1ccc(OCCO)cc1`, the z-score in test [1] is -0.324; in test [2] it was 1.44 (inactive); in test [3] it was 0.712 (inactive); in test [5], 2.53 (inactive); in [6] it was 2.98 (inactive); in test [7], -0.446 (inactive). In addition, the z-score in [8] is 0.293 (inactive); in test [9] it was 0.928. Further, the composite z-score was -0.0915 (inactive) in [4] and -0.0749 in test [10].
Regarding `CC(C)OC(=O)C=C1C[C@@H](c2ccc(C#N)cc2)O[C@@H](c2ccc(C#N)cc2)O1`, the z-score in test [1] was -0.389; in test [2], -0.709 (inactive); in [3] it was -0.793 (inactive); in [5] it was -0.281 (inactive); in [6], 0.146 (inactive); in [7], -0.667 (inactive). Besides, the values for the z-score in [8] and in test [9] were -0.182 (inactive) and -0.312, respectively. Also, the results for the composite z-score in test [4] and in [10] were 0.382 (inactive) and -0.0994, respectively.
With `COc1ccc(O[C@H]2C=C[C@@H](c3ccccc3)O[C@@H]2COC(=O)CCC(C)=NOC[C@@H](C)[C@H](OCc2ccccc2)C(C)C)cc1`, the z-score is 0.85 in test [1]; 0.445 (inactive) in test [2]; 0.24 (inactive) in test [3]; -0.598 (inactive) in test [5]; 0.659 (inactive) in [6]; 0.394 (inactive) in test [7]. Besides, the z-score in [8] was -0.9 (inactive); in test [9] it was 0.0668. Moreover, the composite z-score in [4] is -0.926 (inactive); in [10], 0.552.
`COCCCNC(=O)[C@@]1(C)c2ccccc2C(=O)N(Cc2ccc(OC(F)(F)F)cc2)[C@H]1c1ccc(CO)cc1`: the z-score in [1] is -0.576; in [2], -0.0763 (inactive); in test [3], -0.741 (inactive); in [5], 0.431 (inactive); in test [6] it was -0.419 (inactive); in test [7], 0.434 (inactive). The z-score was 1.17 (inactive) in [8] and -0.661 in test [9]. Further, the composite z-score in test [4] was -0.617 (inactive); in test [10], -0.148.
Turning to `CO[C@@H]1COC(=O)CC=C[C@@H](C)[C@@H]2C=C[C@@H](O)[C@@H](COC(=O)CC=C[C@H]1C)O2`, the z-score was 0.234 in test [1]; -1.29 (inactive) in test [2]; 0.604 (inactive) in [3]; 0.683 (inactive) in test [5]; -2.03 (inactive) in test [6]; -0.0072 (inactive) in test [7]. Moreover, the z-score was -0.392 (inactive) in [8] and -0.501 in [9]. Besides, the composite z-score in test [4] was -1.34 (inactive); in [10] it was 0.0304.
In the case of `CC(C)C[C@@H]1NC(=O)[C@H]2C[C@@H](C(=O)NCCCCCCN(C)C)[C@@H](c3cccc(OCCO)c3)N2C1=O`, the z-score in test [1] is -0.233; in [2] it was -0.0693 (inactive); in test [3], -0.891 (inactive); in test [5], -0.0059 (inactive); in test [6], -0.159 (inactive); in [7] it was 0.0442 (inactive). Also, the z-score in test [8] is 0.0484 (inactive); in test [9], -0.992. The composite z-score is 0.344 (inactive) in [4] and 0.0753 in [10].
Regarding `COC(=O)CC=C[C@@H](C)[C@@H](C=NO[C@@H](C)c1cc(-c2c(C)cc(C)cc2C)no1)OC`, the z-score in [1] is -0.295; in test [2], -0.408 (inactive); in test [3], -0.656 (inactive); in test [5], -0.728 (inactive); in [6], -0.357 (inactive); in test [7], -0.716 (inactive). Besides, the z-score in test [8] is -2.26 (inactive); in test [9] it was 0.197. Also, the results for the composite z-score in [4] and in test [10] were -2.58 (inactive) and -0.124, respectively.
On to `COCCOC(=O)N1C(=O)[C@@]2(c3cc(C#CCNC(N)=O)ccc31)[C@H](c1ccccc1OCCO)N1[C@H](c3ccccc3)[C@H](c3ccccc3)OC(=O)[C@H]1[C@@H]2C(=O)N1CCN(c2ncccn2)CC1`, for which the z-score in [1] is -0.0783; in [2] it was 0.353 (inactive); in [3] it was -0.0546 (inactive); in [5] it was 2.49 (inactive); in [6], 0.733 (inactive); in [7] it was 0.924 (inactive). The results for the z-score in test [8] and in test [9] were 1.18 (inactive) and 0.241, respectively. Also, the composite z-score in [4] was -1.48 (inactive); in [10], -0.152.
`CCOC(=O)C[C@H]1[C@H](OC(=O)c2cc3ccccc3oc2=O)[C@@H](NC(=O)c2ccc3ccccc3n2)c2cc(OCCCO)ccc2N1C(=O)c1ccccc1`: the z-score in [1] is -0.983; in test [2], -2.08 (inactive); in test [3], -0.668 (inactive); in test [5], -0.754 (inactive); in test [6] it was -0.0333 (inactive); in test [7], -0.341 (inactive). Further, the z-score in test [8] was -0.753 (inactive); in [9], -0.599. Besides, the figures for the composite z-score in [4] and in test [10] were -1.97 (inactive) and 0.217, respectively.
